Experimental findings from PubChem BioAssay (NCI) are described below.

This is part of a sample that, as a whole, favours compounds with a hit. Of some 79,000 tested, about 15% had one in any assay. A number with no mark means an inactive call. Active and inactive are the calls of the source. Cut-off read from the data, not from the text of the source: active = growth inhibition above about 70%; inactive = the rest.

This experiment in a line: NCI Yeast Anticancer Drug Screen. Data for the sgs1 mgt1 strain (AID 161).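 Note: 0% = growth of cultures given vehicle only.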 The settings on record: S. cerevisiae sgs1 mgt1 strain, at 50.0 µM, active compounds read high. In a few lines: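 Test agents were incubated with a DNA-repair-mutant yeast strain. Growth was then read and compared against vehicle-treated controls.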
Turning to `COc1ccc(OC)c(/C=C/C(=O)NC(CO)CSCSC)c1` (stereo not given), the growth inhibition was -3.9%.

For the molecule `CC(=O)Nc1ccc(S(=O)(=O)N/N=C/c2ccc3c(c2)OCO3)cc1`, the growth inhibition was 2.55%.

Regarding `CCCC(CC/C(C)=N/NC(N)=O)[N+](=O)[O-]` (stereo not given), the growth inhibition is 0.05%.

For the molecule `O=CC(NC(=O)C(O)C(O)C(O)C(O)CO)C(O)C(O)C(O)CO` (stereo not given), the growth inhibition is -1.45%.

In the case of `NC(=O)C1CCc2ccccc2C1` (stereo not given), the growth inhibition is 2.6%.

Take `Cc1ccc(S(=O)(=O)N/N=C2/CCC(C(C)(C)C)CC2Br)cc1` (stereo not given): the growth inhibition is -6.35%.

As to `CCN(c1ccccc1)c1ncnc2nc[nH]c12`, the growth inhibition was -1.75%.

`Cc1ccc(S(=O)(=O)C(=S)N(C)N(C)C)cc1`: the growth inhibition was 36.4%.

`OC1CCC2=C(C1)C1CCC2C1` (stereo not given): the growth inhibition was -11.8%.

In the case of `O=C(Nc1ccc(Cl)c(Cl)c1)Oc1ccc(-c2ccccc2)cc1`, the growth inhibition was 93.2% (active).

With `Nc1nc(C2CCCC2)c(Br)c(=O)[nH]1`, the growth inhibition was -17.4%.

Take `COC(=O)c1c(C=O)cccc1[N+](=O)[O-]`: the growth inhibition is 1.75%.

As to `CN(C)CC1CCC/C(=C\c2ccccc2)C1=O` (stereo not given), the growth inhibition is 47.8%.

Consider `CCN1N=CSC12C(=O)N(c1ccccc1)C(=O)N2c1ccccc1` (stereo not given), for which the growth inhibition was -31.9%.

With `CCOC(=O)C(N=Nc1ccccc1)C(=O)c1ccccc1` (stereo not given), the growth inhibition is 50.7%.

`CCCC(C)(C)O`: the growth inhibition is 22.1%.

For the molecule `CCOC(=O)/C(C)=C(/C)Nc1ccccc1`, the growth inhibition is -1.25%.

`CCn1c(C)nc([N+](=O)[O-])c1Sc1ncn[nH]1`: the growth inhibition was 11.2%.

On to `Cc1ccc(N=C2c3cc([N+](=O)[O-])ccc3-c3ccc([N+](=O)[O-])cc32)cc1`, for which the growth inhibition is 0.35%.

Take `CCCC[N+](CCCC)(CCCC)CC(=O)[O-]`: the growth inhibition is -19.8%.

Regarding `O=C(N/N=C/C=C/c1ccccc1)NNC(=O)c1cc([N+](=O)[O-])cc([N+](=O)[O-])c1`, the growth inhibition was 38.3%.

For `CC(O)c1nc2c3ccccc3ccc2n1C` (stereo not given), the growth inhibition was -6.45%.

Turning to `Cc1cccc(C(=O)OCc2ccccc2CN2CCCCC2)c1`, the growth inhibition is -12.9%.

Consider `CC(=O)OCc1cocc1COC(C)=O`, for which the growth inhibition is 20.4%.

On to `C=CCOC(=O)NC1C(OC(C)[C@@H](NC(=O)OCc2ccccc2)C(=O)OC(C)(C)C)OC(COC(C)=O)C(OC(C)=O)C1OC(C)=O` (stereo not given in full), for which the growth inhibition is -16.4%.

For `COc1ccc(CCN2C(CC(=O)c3ccccc3)CCCC2CC(=O)c2ccccc2)cc1OC` (stereo not given), the growth inhibition is -0.9%.

On to `CCCCC(CC)COS(=O)(=O)O` (stereo not given), for which the growth inhibition was -30.9%.

Take `C=C1CC(CCCCC2CC(=C)C(=O)O2)OC1=O` (stereo not given): the growth inhibition was -8.1%.

For `Clc1ccc(Nc2ncnc3oc(-c4ccccc4)c(-c4ccccc4)c23)cc1`, the growth inhibition is 1.3%.

Consider `CCn1c(=O)c(Cl)c2n(C)c3ccccc3n2c1=O`, for which the growth inhibition was -2.85%.

For the molecule `CCC(=O)Oc1cccc2ccccc12`, the growth inhibition is -14.8%.

Regarding `CCOc1cc2c(cc1C(C)c1ccc(OCc3ccccc3)cc1)OCO2` (stereo not given), the growth inhibition was 2.7%.

Turning to `C[N+]12CCCCC1CC2` (stereo not given), the growth inhibition was -7.35%.

Regarding `COc1cc(-c2nnc3n2NC=C(C(=O)O)S3)cc(OC)c1OC`, the growth inhibition was -10.9%.

In the case of `CCOC(=O)C(Cc1ccccc1Cl)(NC(C)=O)C(=O)OCC`, the growth inhibition was -0.35%.

Regarding `CC(Nc1ncccn1)Nc1ncccn1`, the growth inhibition is 7.75%.

Consider `CCN(CC)c1ccc(N=C2C=CC(=O)C(NC(C)=O)=C2)c(C)c1`, for which the growth inhibition is 29.2%.

As for `Cc1ccc(C(=O)Cc2nc3c([nH]c2=O)c(C)nn3-c2ccccc2)c(C)c1`, the growth inhibition was 2.55%.

In the case of `Cc1nc(-n2nc(-c3ccccc3)cc2-c2ccccc2)sc1C(/C=C/c1ccc([N+](=O)[O-])cc1)=N/NC(N)=S`, the growth inhibition is 12.7%.

Consider `O=S(Cc1cc2c(cc1Br)OCO2)c1ccccc1` (stereo not given), for which the growth inhibition was -20%.
